# Screens (PubChem)
# AMA1-RON2 inh: disrupts binding of P. falciparum AMA1 to RON2; AID 720542; AlphaScreen AMA1-biotinylated RON2 peptide binding; Potency, µM (series often up to 58.2 µM), without a hit: top-dose activity change, negative = inhibition, most hits filed as inhibitors; actives 0.2% (n = 360,000);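 note: 0% = vehicle wells and -100% = peptide control; nearly all actives have a fitted effect of over 45% in size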
#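 AMA1 (3D7) with his tag at 25 nM final met compounds first, then biotinylated RON2 peptide at 25 nM; detection used donor plus acceptor beads, 10 µg/mL apiece, read by AlphaScreen after 30 min at room temperature.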
# Tb PYK inh: blocks Trypanosoma brucei pyruvate kinase | actives 0.12% (n = 410,000) | Q57TT1 | TbPYK enzyme, Kinase-Glo Plus ATP luminescence, 45 min | Potency, µM (highest dose often 76.8 µM), for inactives: at the highest dose activity, negative = inhibition, actives largely listed as inhibitors; note: % is set by controls: 0 for no effect and ±100 for the full control effect; nearly all actives have a fitted effect of over 50% in size
#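 T. brucei PYK with substrate was exposed to pin-transferred compounds across a concentration series, then started with 130 uM ADP (final). After 45 min at room temperature, Kinase-Glo Plus luminescence was read, normalized and curve-fitted.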
# FBPA Giardia inh: inhibitors of Giardia lamblia fructose-1,6-bisphosphate aldolase. A8B2U2. purified Giardia FBPA. Potency, µM (highest dose often 59.6 µM), inactives show at the highest dose activity, negative = inhibition, most hits filed as inhibitors. actives 0.71% (n = 290,000). AID 2451; note: % is set by controls: 0 for no effect and ±100 for the full control effect; nearly all actives have a fitted effect of over 55% in size
#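 40 nM FBPA preincubated 10 min at RT with compound (up to 57.5 uM final), then substrate plus GAPDH/TPI/NAD/arsenate coupling and diaphorase/resazurin added. Fluorescence read after 20 min at RT, 525/598 nm.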
# NS1 inh: inhibitors of influenza NS1 protein function. Potency, µM (highest dose often 46.1 µM), for inactives: at the highest dose activity, positive = more growth. actives 0.4% (n = 270,000); calls by dose curve; note: actives are rising curves; nearly all actives have a fitted effect of over 50% in size
#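 S. cerevisiae expressing influenza A NS1, grown in glucose, washed, then diluted 1:100 into pH 6.0 -URA galactose medium with 23 nl compound. Growth recovery read as OD600; NS1-free strain serves as control.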
# LmPK inh: inhibitors of Leishmania mexicana pyruvate kinase; purified LmPK, Kinase-Glo ATP luminescence, 1 h; Potency, µM (highest dose often 57.5 µM), for inactives: at the top dose activity change, negative = inhibition, most hits filed as inhibitors; actives 0.37% (n = 290,000); Q27686; note: % is set by controls: 0 for no effect and ±100 for the full control effect
# Target sequence (Q27686 whole entry, looked up): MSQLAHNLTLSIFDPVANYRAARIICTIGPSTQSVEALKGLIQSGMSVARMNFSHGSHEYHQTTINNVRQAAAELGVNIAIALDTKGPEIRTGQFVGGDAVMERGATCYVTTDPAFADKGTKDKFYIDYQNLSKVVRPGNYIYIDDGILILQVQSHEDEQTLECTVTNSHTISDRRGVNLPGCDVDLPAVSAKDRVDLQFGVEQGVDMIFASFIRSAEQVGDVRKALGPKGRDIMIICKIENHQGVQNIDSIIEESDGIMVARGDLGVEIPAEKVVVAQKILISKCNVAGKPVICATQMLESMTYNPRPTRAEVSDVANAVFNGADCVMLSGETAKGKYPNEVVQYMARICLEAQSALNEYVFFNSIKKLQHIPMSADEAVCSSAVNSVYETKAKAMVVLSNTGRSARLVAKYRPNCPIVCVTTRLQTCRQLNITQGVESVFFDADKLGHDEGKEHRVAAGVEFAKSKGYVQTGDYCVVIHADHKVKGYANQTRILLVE
#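 Pyruvate kinase activity monitored as ATP production (luciferase luminescence). Conditions: 0.1 nM enzyme, 0.5 mM PEP, 0.1 mM ADP, 1 h, RT; normalized against uninhibited and no-enzyme wells.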
# An asterisk follows results filed as active; ? = inconclusive; . = not tested or not shown; ! = not active in a repeat; [ ] = remark or other dose. Only some compounds are listed: those with a hit (about 1.2% of all), similar ones and a draw of the others. Unless noted, calls come from the whole dose curve; as a rule, active = well fitted curve in the direction sought with a large enough effect; inconclusive = small, poorly fitted or top-dose-only effect, or another doubt; inactive = no such curve, though single readings can be large; an effect the other way counts as inactive or inconclusive. Potency is the fitted concentration of half-maximal effect.
SMILES,AMA1-RON2 inh,Tb PYK inh,FBPA Giardia inh,NS1 inh,LmPK inh
O=[N+]([O-])c1cc2oc3c(c2c(C=NCc2ccncc2)c1O)CCCC3,6%,?,?,-31%,14µM*
CN(C)C(=O)[C@]1(C)C[C@H]1[C@H](NC(=O)CNC(=O)[C@@H]1CCCN1C(=O)[C@]1(C)C[C@H]1[C@H](NC(=O)OCc1ccccc1)c1ccccc1)c1ccccc1,.,.,0%,.,.
Cc1ccccc1CSc1cn(CC(=O)N2CCCCC2)c2ccccc12,.,-5%,.,.,.
CC(C)CCC(CC(C)O)c1n[nH]c(=S)n1-c1ccccc1 (stereo unspecified),6%[2.32 µM],4.5µM*,-10%,-4%,10µM*
N#CC(C#N)=Cc1ccc(O)c(O)c1,71%,-3%,14µM*!,?,.
CC1(C)S[C@@H]2[C@H](NC(=O)[C@@H](NC(=O)N3CCNC3=O)c3ccccc3)C(=O)N2[C@H]1C(=O)O,.,-7%[33.2 µM],12%[21.7 µM],.,.
CCC(/C=C1\Oc2ccc(OC)cc2N1C)=C\c1sc2ccccc2[n+]1CCCS(=O)(=O)[O-],8%,-28%,.,.,.
CC1C/C(=C/c2cccs2)C(=O)/C(=C/c2cccs2)C1 (stereo unspecified),?,-4%,-5%,-19%,2%
Nc1nc(-c2ccccc2)c(N=Nc2ccccc2Cl)s1,14µM*,-14%,-11%,2%,-15%
CCCC/C=C/[C@H](c1ccccc1)[C@H](CO)Cc1ccc([N+](=O)[O-])cc1,.,.,-3%,.,.
O=C1C(=C(c2ccccc2)c2ccccc2)Nc2ccccc21,25µM*,2%,-17%,-6%,-5%
COc1ccc(Cl)cc1NC(=O)c1ccc2c(c1)CCCN2S(C)(=O)=O,.,-3%,.,.,.
Cc1cc(NC(c2cccnc2)c2ccc3cccnc3c2O)no1 (stereo unspecified),20µM*,26%,-3%,-125%,3%
Oc1cc(-c2ccccc2)c2ccccc2c1,-2%,1%,5.6µM*,-19%,-1%
O=c1c2ccccc2sn1-c1ccccc1F,0%,7.1µM*,.,.,.
COc1cc(OC)cc(-c2n[nH]c(=S)n2-c2ccc3c(c2)OCO3)c1,53%,?,13%,15%,5µM*
COc1cc(/C=N/N(c2ccccc2)c2ccccc2)ccc1O,?,1%,0%,-56%,-1%
O=S1(=O)CC/C(=N\O)c2ccccc21,2%,3%,5%,9%,1%
COc1ccc(-c2nc3cnc(N4CCOCC4)nc3n(CCC#N)c2=O)cc1,.,-7%,7%,.,.
Oc1ccc2ccccc2c1C=NCc1cn2ccsc2n1,39%,-11%,1µM*,-55%,3%
COc1ccc(OC)c(NC(=O)C2CCCCC2C(=O)O)c1 (stereo unspecified),-3%,-4%,-8%,3%,2%
COc1ccc(N2CSC3=C(C#N)C(c4ccc(OC)c(OC)c4)CC(=O)N3C2)c(OC)c1 (stereo unspecified),0%,7.9µM*,1.4µM*,0%,0%
CCc1ccc(CN2CCN(Cc3ccc(SC)cc3)CC2)cc1,13µM*,19%,18µM*,.,-6%
NS(=O)(=O)c1ccc(N=Nc2ccc(O)c3ncccc23)cc1,-86%,-12%,?,27%,-3%
COc1ccc2c(c1)C(=O)[C@@H](OC(=O)Nc1cc(OC)c(OC)c(OC)c1)[C@H](c1ccc(OC)c(Br)c1)O2,.,.,-1%,.,.
SMILES,AMA1-RON2 inh,Tb PYK inh,FBPA Giardia inh,NS1 inh,LmPK inh
COc1cc(/C=C/c2sc3ccccc3[n+]2CCCS(=O)(=O)[O-])ccc1O,?,?,?,9%,16µM*
Oc1c(CN2CCOCC2)cc(CN2CCOCC2)c(O)c1O,11µM*,-36%,.,.,.
COc1ccc(/C(C)=N/NS(=O)(=O)c2ccccc2)c(OC)c1,-17%,1%,1%,.,7%
C[C@@H]1CCN(C(=O)CC#N)C[C@@H]1N(C)c1ncnc2[nH]ccc12,.,0%,.,.,.
COc1ccc(C2=CC(=O)C=CC2=O)cc1,.,.,16µM*,-140%,2.5µM*
COc1ccc(-n2c(SCC(=O)N3CCCC3)nc3ccccc3c2=O)cc1,.,.,7%,-1%,-5%
CCN1CCC[C@@H]1CNC(=O)c1cc(S(=O)(=O)CC)ccc1OC,.,0%,.,.,.
C#CCCOC(=O)N1C2=NC(C(=O)OC)=C(C(=O)OC)[C@@H]3N(CC#CC)c4ccccc4[C@]23C[C@H]1C(=O)OC,.,.,9%[12.9 µM],.,-2%[11.5 µM]
Cc1cc(=O)oc2c(O)c(O)ccc12,102%,-13%,7.1µM*,.,.
O=C1NC(=O)C(=Cc2ccc(-c3ccccc3[N+](=O)[O-])o2)C(=O)N1,?,16µM*,-23%,-12%,-18%
NS(=O)(=O)c1ccc(Nc2ccccc2)c([N+](=O)[O-])c1,-12%,-1%,-2%,1%,6%
CC/C(=N\Nc1ccccc1[N+](=O)[O-])c1ccc(O)cc1,16µM*,-4%,-12%,-6%,-3%
Cc1ccccc1-c1nc(NCCN2CCOCC2)c2ccccc2n1,.,.,-6%,.,.
CCN1CCN(c2cc(N3CCN(C(=O)c4ccco4)CC3)c3c4c(onc24)-c2ccccc2C3=O)CC1,22µM*,-13%,?,-3%,-6%
Cc1nn(-c2ccccc2)c(N)c1N=Nc1ccc2ccccc2c1,22µM*,-1%,0%,-12%,0%
S=c1nc(-c2ccc(Cl)cc2)[nH][nH]1,66%,?,4%,-54%,-2%
COc1ccc2c(c1OC)C(=O)OC2Nc1nc(-c2cc3cc([N+](=O)[O-])ccc3oc2=O)cs1 (stereo unspecified),-25%,0%,5%,-6%,0%
NC(N)=Nc1cc2ccccc2c2ccccc12,.,.,3.2µM*,-59%,0%
CCOc1cc(/C=C2\N=C(C)OC2=O)cc(Br)c1OCCc1ccccc1,1%,-3%,1%,12%,11%
Oc1ccc(NCc2cccc(OCc3ccccc3)c2)cc1,36%,?,16µM*,7%,1%
CCOc1ccc(NC(=O)NCc2ccccn2)cc1,-5%,1%,-4%,16%,5%
Oc1[nH]c2ccc(Br)cc2c1N=NC(=S)N1CCOCC1,-25%,?,?,-37%,22µM*
COc1cccc2nc3cc(C)c(C)cc3nc12,-6%,?,?,-59%,13µM*
COc1cccc2c(=O)c3cccc(N)c3[nH]c12,0%[11.6 µM],0%,1.8µM*,20%,-14%
